Measurements as given in PubChem BioAssay (EPA / NIEHS).
Results filed as inconclusive are left out. The source made the active and inactive calls. Rule for the calls: active = hit-call score of the fitted dose curve at least 0.9, where 1 is the maximum; inconclusive = response in the unintended direction; inactive = score below 0.9.

Columns and labels:
[1] = target: Cellular tumor antigen p53 (Homo sapiens) (UniProt P04637); assay: TOX21_p53_BLA_p2_ratio: Tox21 HCT-116 p53 Agonism Beta-lactamase Assay, Ratio, Phase 2 (AID 2283592)
Sequence of Cellular tumor antigen p53 (Homo sapiens) (P04637 whole entry, looked up): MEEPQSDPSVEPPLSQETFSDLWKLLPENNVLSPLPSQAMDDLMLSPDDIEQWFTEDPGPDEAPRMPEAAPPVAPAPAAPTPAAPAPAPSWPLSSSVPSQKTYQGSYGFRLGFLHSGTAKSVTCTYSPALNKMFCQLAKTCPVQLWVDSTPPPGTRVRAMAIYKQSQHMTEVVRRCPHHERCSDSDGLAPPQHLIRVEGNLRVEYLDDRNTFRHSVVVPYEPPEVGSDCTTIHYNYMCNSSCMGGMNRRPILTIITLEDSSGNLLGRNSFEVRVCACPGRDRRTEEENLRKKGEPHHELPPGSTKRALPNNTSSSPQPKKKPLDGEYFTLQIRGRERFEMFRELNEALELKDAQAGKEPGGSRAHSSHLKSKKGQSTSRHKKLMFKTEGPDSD
Outline: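 HCT116 cells carrying a p53-responsive beta-lactamase reporter were plated, incubated 5 h at 37C, then dosed with compounds in DMSO (217-fold dilution) for 16 h. CCF4-AM substrate was added for 2 h at room temperature; the 460/530 nm emission ratio gave gain-of-signal activity relative to DMSO.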

[2] = TOX21_p53_BLA_p3_viability: Viability Assessment in the Tox21 HCT-116 p53 Agonism Beta-lactamase Assay, Phase 3 (AID 2283593);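 note: cells exposed to compound for 16 h before reading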
Outline: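 HCT-116 cells (4000/well) rested 5 h at 37C, then got DMSO compounds by pin tool (217-fold dilution) for 16 h at 37C, 5% CO2. After the bla read, CellTiter-Glo was added and luminescence read at 30 min, room temperature.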

[3] = target: Cellular tumor antigen p53 (Homo sapiens) (UniProt P04637); assay: TOX21_p53_BLA_p3_ratio: Tox21 HCT-116 p53 Agonism Beta-lactamase Assay, Ratio, Phase 3 (AID 2283596)
Outline: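 HCT116 p53-bla cells (4000/well) given compound in DMSO (217-fold dilution) after 5 h, incubated 16 h at 37C. CCF4-AM substrate 2 h at room temperature; 460/530 nm emission ratio, gain fitted against DMSO.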

[4] = TOX21_p53_BLA_p4_viability: Viability Assessment in the Tox21 HCT-116 p53 Agonism Beta-lactamase Assay, Phase 4 (AID 2283597);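 note: hits lower the luminescence signal meaning cytotoxicity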
Outline: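 HCT116 p53-bla cells (4000/well) rested 5 h at 37C, then received compounds in DMSO (217-fold dilution) for 16 h at 37C, 5% CO2. CellTiter-Glo was added after the CCF4-AM read, and luminescence was read after 30 min at room temperature.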

[5] = target: Cellular tumor antigen p53 (Homo sapiens) (UniProt P04637); assay: TOX21_p53_BLA_p5_ratio: Tox21 HCT-116 p53 Agonism Beta-lactamase Assay, Ratio, Phase 5 (AID 2283599)
Outline: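 HCT-116 cells carrying a p53-inducible beta-lactamase reporter were seeded at 4000 cells/well and dosed after 5 h with compound in DMSO (217-fold dilution). After 16 h at 37C, CCF4-AM substrate was added for 2 h, and the 460/530 nm emission ratio was scored as gain-of-signal versus DMSO.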

[6] = target: Cellular tumor antigen p53 (Homo sapiens) (UniProt P04637); assay: TOX21_p53_BLA_p4_ratio: Tox21 HCT-116 p53 Agonism Beta-lactamase Assay, Ratio, Phase 4 (AID 2283601)
Outline: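 HCT116 cells carrying an inducible beta-lactamase reporter were plated at 4000 cells/well, rested 5 h, then exposed to compounds in DMSO (217-fold dilution) for 16 h at 37C. CCF4-AM substrate was loaded 2 h at room temperature; 460/530 nm emission ratio scored gain-of-signal versus DMSO.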

[7] = TOX21_p53_BLA_p5_viability: Viability Assessment in the Tox21 HCT-116 p53 Agonism Beta-lactamase Assay, Phase 5 (AID 2283600)
Outline: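 Cells were plated at 4000/well, rested 5 h at 37C, then given compounds in DMSO (217-fold dilution) for 16 h at 37C, 5% CO2. Following the CCF4-AM beta-lactamase read, CellTiter-Glo was added and luminescence was read after 30 min at room temperature.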

Measured: outcome

CCCCCCCCS
inactive: [1] | [2] | [3] | [4] | [5] | [6]

O=C(O)Cc1ccc(CCNS(=O)(=O)c2ccc(Cl)cc2)cc1
inactive: [1] | [2] | [3] | [4] | [7] | [6]
